PubChem BioAssay (NCATS)
Several values for one entry are separate records, joined by “and”; a condition that tells them apart may be missing. Equal values may be shown once.

assay: qHTS drug screen for cell cycle checkpoint inhibitors in PARPi-resistant BRCA-mutant ovarian cancer cell lines. (AID 1963452); conditions: PEO1/OlaR viability, CellTiter-Glo luminescence, 96 h; measured here: PEO1 parental Z-AUC; stronger effect = lower value
In short: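 PEO1, PEO4 and PEO1/OlaR ovarian cancer cells, 600 per well, exposed 96 h at 37C to a dilution series. Viability read by CellTiter-Glo luminescence, normalized to DMSO and empty wells; activity summarized as Z-AUC.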

Row | Structure (SMILES) | Z-AUC
1 | Cc1c(C)c2c(c(C)c1O)CCC(C)(COc1ccc(CC3SC(=O)NC3=O)cc1)O2 (centres undefined) | 0.564
2 | N[C@@H]1CONC1=O | 1.55
3 | O=c1[nH]cnc2[nH]ncc12 | -0.667
4 | CC(C[N+](C)(C)C)OC(N)=O (centres undefined) | 1.37
5 | O=C(C1CC1)N1CC[C@@H](Cn2c(-c3ccc(-c4ccc5occc5c4)cc3)nc3cnccc32)C1 | 0.824
6 | Cc1[nH]c(=O)c(C#N)cc1-c1ccncc1 | -0.611
7 | Cc1n[nH]c(C)c1Cc1sc2c(c1C(=O)N1C[C@H](O)CO1)c(=O)n(C)c(=O)n2CC(C)C | -0.977
8 | CCN(CC)CCCC(C)Nc1nc(C)cc(Nc2ccc3nc(C)cc(N)c3c2)n1 (centres undefined) | 0.692
9 | CC[C@@H](C)[C@H](NC(=O)[C@H](CC1CCCCC1)NC(=O)c1ccno1)C(=O)N1CCC2(CCc3ccccc32)CC1 | -0.177
10 | Cc1cnc(NC(=O)C2=C(O)c3ccccc3S(=O)(=O)N2C)s1 | 0.615 and 0.579 and 0.604
11 | C1COC(NC(C2CC2)C2CC2)=N1 | -0.558
12 | O=NN(CCCl)C(=O)NCCCl | 0.83
13 | C#Cc1cccc(Nc2ncnc3cc(OCCOC)c(OCCOC)cc23)c1 | -1.02
14 | NS(=O)(=O)c1cc2c(cc1Cl)NC=NS2(=O)=O | 1.02
15 | CC(c1cc2ccccc2s1)N(O)C(N)=O (centres undefined) | -0.0331
16 | COc1nc(-c2ccc3c(c2)OCO3)n(-c2ccc(NC(=O)CSc3ccccc3)cc2)n1 | 1.23
17 | NCCCC(N)(C(=O)O)C(F)F (centres undefined) | 0.253

Row | Structure (SMILES) | Z-AUC
18 | CNC[C@H](O)c1cccc(O)c1 | 0.723
19 | NC(=O)C1CCCc2c1[nH]c1ccc(Cl)cc21 (centres undefined) | 0.489
20 | COc1ccc(CC2=NN3C([C@@H](CCc4ccccc4)[C@@H](C)O)=NC(C)C3C(=O)N2)cc1OC (some centres undefined) | 0.752
21 | NC(=O)c1ccc(I)c([N+](=O)[O-])c1 | 1.77
22 | Oc1cccc(-c2nc(N3CCOCC3)c3oc4ncccc4c3n2)c1 | -0.749
23 | CC(C)C[C@H](NC(=O)[C@@H](O)[C@H](N)Cc1ccccc1)C(=O)O | 0.368
24 | CCCCNc1cc(C(=O)O)cc(S(N)(=O)=O)c1Oc1ccccc1 | 0.995
25 | O=C1CCc2cc(OCCCCc3nnnn3C3CCCCC3)ccc2N1 | -0.972
26 | NCCc1ccc(O)c(O)c1 | 0.902
27 | NC[C@H](O)c1ccc(O)c(O)c1 | -0.854
28 | CC(C)(C)OC(=O)CN(Cc1ccc(Cl)cc1)Cc1ccc([N+](=O)[O-])s1 | 0.527
29 | Nc1nc2c(ncn2COCCO)c(=O)[nH]1 | -0.588
30 | OCCn1cc(-c2cnc3nnn(Cc4ccc5ncccc5c4)c3n2)cn1 | 0.0266
31 | CC(C)(C)NCC(O)c1ccc(O)c(CO)c1 (centres undefined) | 0.915
32 | CCc1ccc(CCOc2ccc(CC3SC(=O)NC3=O)cc2)nc1 (centres undefined) | 0.268
33 | O=C(O)[C@@H](c1ccc(OCc2ccc3ccccc3n2)cc1)C1CCCC1 | 0.403
34 | O=C(O)CCc1ccc(NCc2cccc(Oc3ccccc3)c2)cc1 | 1.54
